# Results published in PubChem BioAssay AID493165 (National Center for Advancing Translational Sciences (NCATS), 2011).
# The source made the active and inactive calls. Calls follow the shape of the dose curve; as a rule, active = well fitted curve in the direction sought with a large enough effect; inactive = no such curve, though single readings can be large or run the other way.
# Assay: Retest of LOPAC molecules that induce DNA re-replication in SW480 adenocarcinoma cells.
# Excerpt: NIH Molecular Libraries Probe Production Network [MLPCN] NIH Chemical Genomics Center [NCGC] MLPCN Grant: Fast Track K99 CA136555 Assay Provider: Melvin DePamphilis, NICHD, NIH Assay Overview Eukaryotic cells normally restrict genome duplication to once per cell division. When this process is aberrant, DNA re-replication occurs when cells reinitiate DNA replication before the first round of replication is complete. DNA re-replication induces the DNA damage response, arrests cell proliferation, and triggers apoptosis. The cell cycle components cyclin A, Cdt-1, Cdc6 and geminin are critical regulators of this process and their misregulation results in DNA re-replication in normal and cancer cells. To identify compounds that induce re-replication in normal cells, an image-based assay was used to measure DNA content of nuclei, as detected by the fluorescent DNA binding dye, Hoechst. Cell nuclei were imaged by a fluorescence scanning plate imager and compounds that induce DNA re-replication were identified by the increase of nuclei with elevated fluorescence intensity.
# Assay Protocol Summary For screening, 250 cells in 5 uL/well were dispensed into black clear 1536-well plates (Aurora) using a solenoid-based dispenser. Following transfer of 23 nL compound or DMSO vehicle by a pin tool, the plates were incubated 48 hr at 37 C and 5% CO2. After addition of 1 uL/well Hoescht stain, the plates were incubated 40 min at 37 C, 5% CO2 and total intensity of fluorescent objects (nuclei) were enumerated by an Acumen Explorer Ex3 (TTP LabTech) fluorescence scanning plate imager (405 nm excitation, 500-530 nm emission). Keywords: NIH Roadmap, MLPCN, MLI, MLSMR, qHTS, NCGC, DNA replication, cancer
row,Compound,Potency
1,C[C@@H](Oc1ccc(Oc2cnc3ccc(Cl)cc3n2)cc1)C(=O)O,inactive
2,COc1cc2c(cc1O)CC[C@@H]1[C@@H]2CC[C@]2(C)[C@@H](O)CC[C@@H]12,6.73 µM (active)
3,O=c1cc(-c2ccccc2)[nH]c2nc(Cl)ccc12,1.69 µM (active)
4,CCCCCCN(CCCCCC)C(=O)Cc1c(-c2ccc(F)cc2)[nH]c2ccccc12,inactive
5,CC(=O)O[C@H]1C(=O)[C@@]2(C)C([C@H](OC(=O)c3ccccc3)[C@]3(O)C[C@H](OC(=O)[C@H](O)[C@@H](NC(=O)c4ccccc4)c4ccccc4)C(C)=C1C3(C)C)[C@]1(OC(C)=O)CO[C@@H]1C[C@@H]2O (stereo not given in full),0.169 µM (active)
